Several values for one entry are separate records, joined by “and”; a condition that tells them apart may be missing. Equal values may be shown once. Records with an inconclusive call do not appear. Where a call stands in place of a potency, no number is given. Values without a mark were called inactive. Activity calls are given as the source filed them. Calls come from the whole dose curve; as a rule, active = well fitted inhibition curve with a large enough effect in the signal ratio in the repeat runs, with a control signal flat; inconclusive = weak or mixed curves, or effect the other way; inactive = flat fitted curve, though single readings scatter; the % refers to the signal ratio. Peptide text beside a SMILES is read from it.
Potency is the fitted concentration of half-maximal effect.

D(2) dopamine receptor (Homo sapiens), sequence (P14416 whole entry, looked up): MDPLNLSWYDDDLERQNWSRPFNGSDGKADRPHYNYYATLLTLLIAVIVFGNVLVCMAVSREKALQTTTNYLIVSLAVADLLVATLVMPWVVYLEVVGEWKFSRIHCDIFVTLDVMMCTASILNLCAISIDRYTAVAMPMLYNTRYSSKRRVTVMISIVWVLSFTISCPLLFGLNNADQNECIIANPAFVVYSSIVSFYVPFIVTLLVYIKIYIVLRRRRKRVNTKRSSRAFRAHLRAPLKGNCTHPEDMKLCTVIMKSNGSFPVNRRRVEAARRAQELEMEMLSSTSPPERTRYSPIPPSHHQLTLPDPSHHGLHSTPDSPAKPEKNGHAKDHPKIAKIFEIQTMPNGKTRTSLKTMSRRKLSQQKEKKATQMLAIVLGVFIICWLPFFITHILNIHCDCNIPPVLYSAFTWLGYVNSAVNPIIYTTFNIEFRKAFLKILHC

This test addresses D(2) dopamine receptor (Homo sapiens) (UniProt P14416). Briefly: Dopamine D2 receptor (DRD2) small molecule antagonists, cell-based qHTS assay (AID 1963595). The settings on record: HEK293-DRD2 cAMP HTRF antagonist mode; series mostly up to 92.4 µM; activity change, negative = inhibition: at the top concentration. The text has this: National Center for Advancing Translational Sciences [NCATS]
Division of Preclinical Innovation [DPI]
U.S. Environmental Protection Agency [EPA]
National Institutes of Environmental Health Sciences [NIEHS]
National Toxicology Program [NTP]
U.S. Food and Drug Administration [FDA]
DRD2 is the D2 subtype of the dopamine receptor, which is coupled to Gi subtype of G protein-coupled receptor. This G protein-coupled receptor inhibits adenylyl cyclase activity. The DRD2-HEK293 cell line stably expressing D2 dopamine receptor can be used for screening agonists and antagonists of interactions between D2 and its ligands. The Hek293-DRD2 cAMP assay is based on HTRF technology. It measures changes of cAMP accumulation in response to Gi coupled GPCR activation or inhibition.
Tox21 Assay Protocol Summary:
DRD2-Hek293 cells were dispensed at 600 cells/3uL/well in 1536-well white plates using a Multidrop Dispenser. After the assay plates were incubated at a 37 C/5% CO2 incubator for 24 h, 1 uL of Ro20-1724 at final concentration of 0.1 mM was transferred to the assay plate by a Flying Reagent Dispenser. Following Ro20-1724 addition, 23 nL of compound dissolved in DMSO, positive controls or DMSO only was added to the assay plates via Wako pintool station. The assay plates were incubated at room temperature for 10 min. Next, 1 uL of mixture of NKH477 (final concentration at 200 nM) and quinpirole (final concentration at 12 nM) was added into the plates. After the assay plates were incubated at room temperature for an additional 30 min, 2.5 ul/well of cAMP-d2 and 2.5 ul/well of anti-cAMP-cryptate were added respectively into the assay plates using a Flying Reagent Dispenser. The plates were incubated at room temperature for 1 h. The fluorescence intensity in the plates was measured at 340 nm excitation and 665 & 620 nm emission by an Envision plate reader.
As to `Cc1cc(C)c(C)cc1C`, the Potency entry is “inactive”.
The same measure, in the same setting: under `O=C1OC(c2ccc(O)cc2)(c2ccc(O)cc2)c2ccccc21` stands “inactive”; under `c1ccc2cc3ccccc3cc2c1`, “inactive”.
The same measure, in the same setting: under `CCOCCO` stands “inactive”; under `Cc1ccc([N+](=O)[O-])c(C)c1`, “inactive”; under `Cc1cc(Cc2ccc(N)c(C)c2)ccc1N`, “inactive”.
Still for that read-out and setting: under `COc1cc(C=O)ccc1O` stands “inactive”.
Take `NC(=S)NNC(N)=S`: the Potency result is “inactive”.
As for `C=C(C#N)C(=O)OCC`, the “activity change, negative = inhibition” value is -4.7%.
On to `O=[Se](O)O`, for which the Potency result is “inactive”.
The same measure, in the same setting: under `CCCCOC(=O)c1ccc(N)cc1` stands “inactive”.
On the same count and under the same terms, under `Nc1cc([N+](=O)[O-])ccc1C(=O)O` stands “inactive”.
Still for that read-out and setting: under `CC(=O)CC(C)(C)O` stands “inactive”.
Turning to `NC(=O)/N=N/C(N)=O`, the Potency result is “inactive”.
The same measure, in the same setting: under `OB(O)O` stands “inactive”; under `COC(=O)c1ccc(C=O)cc1`, “inactive”; under `C=C(C)CC(C)(C)C`, “inactive”.
Turning to `CC(=O)Nc1ccc2c(c1)Cc1cc(NC(C)=O)ccc1-2`, the Potency result is “inactive”.
The same measure, in the same setting: under `O=C(O)C(=O)O` stands “inactive”; under `CC(=O)OC(C)C`, “inactive”.
Turning to `CC(=O)C(C)C`, the Potency result was “inactive”.
The same measure, in the same setting: under `CC(C)NCC(O)c1ccc(O)c(O)c1` (stereo not given) stands 303 nM (active) and 969 nM (active) and 596 nM (active); under `O=C(O)CCCC[C@@H]1SC[C@@H]2NC(=O)N[C@@H]21`, “inactive”; under `O=C(O)CCCCC1CCSS1` (stereo not given), “inactive”.
In the case of `Nc1ccc(S(=O)(=O)Nc2cnc3ccccc3n2)cc1`, the Potency result was “inactive”.
Regarding `COC(=O)[C@H](Cc1ccccc1)NC(=O)[C@@H](N)CC(=O)O` (H-Asp-Phe-OMe), the Potency entry was “inactive”.
For the molecule `CNC[C@H](O)[C@@H](O)[C@H](O)[C@H](O)CO`, the Potency entry was “inactive”.
Turning to `O=S(=O)(O)c1ccc2ccccc2c1`, the “activity change, negative = inhibition” value is -11%.
Same read-out and setting: under `O=C1CCC(N2C(=O)c3ccccc3C2=O)C(=O)N1` (stereo not given) stands 5.97% [at 42.5 µM].
Consider `COC(=O)c1ccc(O)cc1`, for which the Potency entry was “inactive”.
Still for that read-out and setting: under `NC(=O)NC1NC(=O)NC1=O` (stereo not given) stands “inactive”.
Still for that read-out and setting: under `NS(=O)(=O)c1cc2c(cc1Cl)NC=NS2(=O)=O` stands “inactive”; under `O=c1c(O)c(-c2ccc(O)cc2)oc2cc(O)cc(O)c12`, “inactive”; under `C#C[C@]1(O)CC[C@H]2[C@@H]3CCC4=CC(=O)CC[C@@H]4[C@H]3CC[C@@]21CC`, “inactive”.
On the same count and under the same terms, under `CC(CCl)OP(=O)(OC(C)CCl)OC(C)CCl` (stereo not given) stands “inactive”; under `CC(=O)Nc1ccc(C(=O)CCl)cc1`, “inactive”.
On to `CC1CCC2CC1C2(C)C` (stereo not given), for which the Potency entry was “inactive”.
Still for that read-out and setting: under `O=C(OCc1ccccc1)c1ccccc1O` stands “inactive”; under `c1ccc2[nH]c(-c3cscn3)nc2c1`, “inactive”.
Still for that read-out and setting: under `CC[C@H](C)C(=O)O[C@H]1C[C@@H](C)C=C2C=C[C@H](C)[C@H](CC[C@@H]3C[C@@H](O)CC(=O)O3)[C@H]21` stands “inactive”.

Source of the values: PubChem BioAssay (Tox21).
